Screens (PubChem)
Sampled rows, rich in hits. Any-hit rate of the full collection: about 1.2%.
KCNH2 3.1 inh = inhibitors of human KCNH2 3.1 potassium channel isoform; U2OS KCNH2 3.1, thallium flux FluxOr; stronger effect = lower value; activity change, % (tested at about 1.8 µM); actives 0.95% (n = 340,000); AID 720553;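 active = maximum activity change below -70%; inconclusive = maximum activity change from -70% to -50%; inactive = maximum activity change above -50%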;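 also: thallium influx rate constant from kinetic fluorescence after stimulation buffer; % is scaled to controls: 0 for no effect and ±100 for the full control effect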
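Measured as rate of thallium-driven FluxOr signal in transduced U2OS cells carrying the 3.1 channel, read kinetically for 2 min upon stimulation; values are rate constants scaled to DMSO control wells.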
TRPV1 PAM = potentiators of human vanilloid receptor 1 (TRPV1) | potentiation, % at 8.33 µM | AID 540277 | actives 0.02% (n = 320,000) | Q8NER1 | TRPV1-expressing cells, Fluo-8 calcium influx, capsaicin EC20 potentiation; in the data active = potentiation above about 80%; inconclusive = between about 30% and that limit; also: 0% is about no effect
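Fluo-8 calcium influx in TRPV1-expressing cells, kinetic read (ex 480/em 520 nm). Compound added and read 3 min for agonist activity, followed by capsaicin at EC20 final and 2 min further read for enhancement.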
TRPV1 ag = agonists of human vanilloid receptor 1 (TRPV1) | TRPV1-expressing cells, Fluo-8 calcium influx, agonist mode | Q8NER1 | actives 0.19% (n = 320,000) | activation, % at 8.33 µM | AID 540275; in the data active = activation above about 80%; inconclusive = between about 30% and that limit; also: 0% is about no effect
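Fluo-8 calcium influx in TRPV1-expressing cells, kinetic read (ex 480/em 520 nm). Compound added and read 3 min for agonist activity, followed by capsaicin at EC20 final and 2 min further read for enhancement.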
KCNH2 WT inh = blocks the wildtype human KCNH2 potassium channel; U2OS, BacMam KCNH2, thallium flux FluxOr; stronger effect = lower value; activity change, % at 1.84 µM; actives 0.37% (n = 340,000); Q12809;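 active = maximum activity change below -70%; inconclusive = maximum activity change between -70% and -50%; inactive = maximum activity change above -50%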; also: % is scaled to controls: 0 for no effect and ±100 for the full control effect
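U2OS cells were transduced with wild-type KCNH2 virus (2.03 x 10^8 / mL) for 4 h at room temperature, then cultured overnight at 37 C. Thallium flux was read with FluxOr dye. Rate constants were normalized to DMSO controls.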
Starred values were filed as active, the others as inactive; i = inactive; ? = inconclusive; nt = no result shown.

SMILES	KCNH2 3.1 inh	TRPV1 PAM	TRPV1 ag	KCNH2 WT inh
COc1cc(OC)cc(-c2oc(=O)c3cc(OC)c(OC)cc3c2/C=C/c2ccc(F)cc2)c1	5.5	8.4	-0.8	-4.8
CC(NC(=O)COC(=O)CN1C(=O)c2ccccc2C1=O)c1ccccc1 (stereo not drawn)	5.0	nt	nt	-22.8
O=C(O)c1ccc(Cl)cc1NC(=O)C1CCN(S(=O)(=O)c2cccs2)CC1	11.5	nt	nt	-5.9
CCCN1C(=O)/C(=C\C=C2/Sc3ccccc3N2CCO)SC1=S	-80.9*	2.9	6.4	-21.4
CCOC(=O)C1(CCOc2ccccc2)CCN(Cc2ccc(O)cc2)CC1	-84.1*	-5.2	16.5	-20.8
Cn1cc(Br)c(NC(=O)/C=C/C(=O)O)n1	-122.2*	28.6	-1.6	-5.7
Cc1c(C)[n+](=O)c(C)c(C)n1[O-]	7.9	nt	nt	-10.7
O=C(Nc1ccc(N2CCN(C(=O)c3ccccc3)CC2)c(Cl)c1)c1ccc(Br)o1	-101.8*	5.3	18.7	-11.7
COc1ccccc1OCCn1cc(C=O)c2ccccc21	-89.7*	-13.2	10.4	-7.3
O=[N+]([O-])c1c(Nc2ccccc2)ccc2nonc12	6.5	-0.1	-1.5	-2.6
CCN(CC)CCCN(C(=O)c1cccs1)c1nc(-c2ccc(OC)cc2)cs1	?	0.4	5.6	27.5
CN(CC(=O)Nc1ccccc1Br)C(=O)c1ccncc1	-104.6*	3.9	-9.1	1.8
Cc1ccc(C(=O)N/C(=C\c2ccc([N+](=O)[O-])cc2)C(=O)NCCc2ccccc2)cc1	-95.8*	3.8	-2.5	-20.2
Cc1ccc(N2C(=O)C(O)(C(F)(F)F)C3=C2CC(C)(C)CC3=O)cc1 (stereo not drawn)	0.6	3.2	0.1	4.6
CC(C)C[C@H](N)c1cn([C@@H](Cc2cc3ccccc3[nH]2)C(=O)N2CCNCC2)nn1	6.0	2.7	-0.2	3.0
COc1ccc(N(CC(=O)NCc2cccs2)S(=O)(=O)c2cccc(C)c2)cc1	-18.6	-1.0	15.8	12.2
O=C(COC(=O)/C=C/c1ccc(OC(F)F)cc1)Nc1cccc(S(=O)(=O)N2CCCC2)c1	-84.5*	9.5	-1.1	9.6
CCc1ccc(NC(=O)Nc2ccc3c(c2)N(C)C(=O)CS3)cc1	10.4	-7.1	87.6*	-6.6
CCC[C@H](CN[C@@H](CNC)[C@H](C)O)NCCc1ccc(OC)cc1	21.3	-15.7	-0.5	12.0
CCN1CCN(C(CNS(=O)(=O)c2cccs2)c2cccnc2)CC1 (stereo not drawn)	-461.8*	6.6	-0.1	16.0
CC(C)OCCCNC(=O)C1CCC(CNS(=O)(=O)c2ccccc2)CC1 (stereo not drawn)	-85.0*	5.7	-0.9	4.7
Cn1c(SC(C(=O)Nc2ccc(F)cc2)c2ccccc2)nc2ccccc21 (stereo not drawn)	-82.0*	-3.5	84.6*	-8.9
O=S(=O)(Nc1ncn[nH]1)c1ccc(Cl)cc1	-85.0*	6.6	2.0	-19.3
COc1ccc(-c2csc(NC(=O)c3c(C)noc3C)n2)cc1OC	3.7	nt	nt	5.1
COc1ccc(S(=O)(=O)N2CCN(CC(=O)Nc3ccccc3OC)CC2)cc1	-36.1	?	10.4	1.0
SMILES	KCNH2 3.1 inh	TRPV1 PAM	TRPV1 ag	KCNH2 WT inh
COc1ccc(C[C@H]2CN3C(=NC[C@@H]3Cc3ccc(O)cc3)N2CCNC(=O)c2ccc(C)c(Br)c2)cc1	-0.3	16.2	0.7	-81.4*
CCCN1CCC(CCOc2ccccc2)(C(=O)OCC)CC1	-20.9	0.7	5.3	20.5
Cc1cc(C(=O)Nc2ccc(Br)cn2)sc1C	-12.6	-5.3	83.1*	-14.6
COc1ccc(C)cc1NC(C)C(=O)NC(=O)NC1CCCCC1 (stereo not drawn)	-97.3*	-13.8	17.2	-3.0
CNc1ncnc2ccc(-c3c(C)noc3C)cc12	nt	5.8	2.3	nt
CCc1ccc(NC(=O)C(=O)NCCN2CCN(C(=O)c3ccc(OC)cc3)CC2)cc1	-96.7*	nt	nt	31.3
COc1ccccc1CN(C)C(=O)c1cccc(S(=O)(=O)N2CCCc3ccccc32)c1	-3.6	-7.2	9.2	-2.8
CCc1ccc(NC(=O)CSc2nc3ccccc3c(=O)n2CCCN2CCC(C)CC2)cc1	-97.2*	13.2	13.4	-135.5*
N#CC1(NC(=O)CSc2nc3ccccc3o2)CCCCC1	0.3	nt	nt	-0.4
O=C(CSc1nc2ccccc2c(=O)n1CCCN1CCOCC1)Nc1ccc(Br)cc1	?	nt	nt	2.8
Cc1ccc2ccccc2c1NC(=O)CNCc1ccccc1	13.1	nt	nt	-5.5
Cc1cc(N2O[C@]34C=C[C@]25C[C@@H](O)CC[C@]5(C)C3CC[C@]2(C)[C@@H]([C@H](C)/C=C/[C@H](C)C(C)C)CC[C@H]24)no1 (stereo partly drawn)	-2.4	nt	nt	2.5
CCc1cc[n+](C(C(=S)Nc2cccc(C)c2)=C([O-])c2ccc(C)c([N+](=O)[O-])c2)cc1	-18.7	nt	nt	25.9
COc1ccc(OCC(O)Cn2c(=N)n(Cc3ccccc3)c3ccccc32)cc1 (stereo not drawn)	-6.9	-9.9	0.6	-0.6
Cc1cc(C)c(O)c(NC(=S)NC(=O)Cc2ccccc2)c1	14.6	4.6	80.6*	6.3
Cc1nc2n(n1)C(O)c1cc([N+](=O)[O-])ccc1S2 (stereo not drawn)	nt	16.3	0.0	nt
Cn1nc(C(=O)NCCOc2ccccc2)c2ccccc2c1=O	-119.2*	21.1	-0.1	4.9
CN(CC1CCCN(CCc2ccc(Cl)cc2)C1)C(=O)C(=O)c1ccco1 (stereo not drawn)	-88.7*	-5.7	0.5	-22.5
O=C(CSc1nnc(NC(=O)c2cccc(Cl)c2)s1)NCC1CCCO1 (stereo not drawn)	-2.8	1.3	0.7	-14.1
Cc1ccc(/C=C/C(=O)Nc2cccc(S(=O)(=O)N3CCOCC3)c2)o1	-2.3	-9.0	20.6	-4.6
CCN(C[C@H]1N[C@@](CC)(C(=O)OC)[C@H]2C(=O)N(Cc3ccccc3)C(=O)[C@@H]12)C(=O)c1ccccc1	-4.9	nt	nt	0.4
COc1cc(C2SCCS2)cc(Br)c1Oc1ncccc1[N+](=O)[O-]	-1.7	nt	nt	3.3
COc1ccc(C2NCCC3(O)CCCCC23)c(OC)c1OC (stereo not drawn)	2.1	3.9	4.0	-296.1*
COc1ccc(CC(=O)Nc2cccc(SC)c2)cc1OC	-5.9	-8.1	101.3*	-11.8
Oc1c(N=NC(=S)Nc2ccccc2F)c2ccccc2n1Cc1cccc(Cl)c1	7.9	7.2	-3.7	5.5
C=CCn1c(=O)c(C(C)=O)cn(N(C)c2ncc(C(F)(F)F)cc2Cl)c1=O	-113.8*	-4.4	7.5	-2.0
Cc1cccc(C)c1OCc1cc(C(=O)NC2CCC(O)CC2)no1 (stereo not drawn)	21.4	-28.2	23.8	-4.5
